The full list was thinned out, with hits kept by preference.
DT40 TDP1 CPT = qHTS for Inhibitors of human tyrosyl-DNA phosphodiesterase 1 (TDP1): qHTS in cells in presence of CPT; chicken DT40 Tdp1-/-;hTDP1 cells + 20 nM CPT, ATP luminescence, 48 h; Potency, µM (titrated, usually from 46.2 µM), for inactives: top-dose activity change, negative = growth inhibition, actives largely listed as inhibitors; 12% of 420,000 active; also: potency is read from the fitted curve at half-maximal effect; nearly all actives have a fitted effect of over 55% in size
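Chicken DT40 Tdp1-/- cells stably complemented with human TDP1 were seeded at 400 cells/well in medium containing 20 nM camptothecin, exposed to pin-transferred compounds, and grown at 37 °C for at least 48 hr. Viability was read as ATP luminescence.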
IL1B secr inh = qHTS for Inhibitors of Inflammasome Signaling: IL-1-beta AlphaLISA Primary Screen | THP-1 LPS/ATP IL-1B secretion, AlphaLISA, 16 h; stronger effect = lower value | activity change, % at 57.5 µM | 4.7% of 360,000 active | AID 743279, 2014; in the data active = activity change below about -50%; inconclusive = mostly about -30% to -49%
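THP-1 cells pretreated 1 hr with compounds (up to 57.5 uM final), then stimulated with LPS (250 ng/mL final) plus ATP (1.25 mM final); secreted IL-1B measured by AlphaLISA after 16 hr, decreased signal indicating inhibition.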
HT1080NT lethal = qHTS for induction of synthetic lethality in tumor cells producing 2HG: qHTS for the HT-1080-NT fibrosarcoma cell line | HT-1080-NT fibrosarcoma viability, CellTiter-Glo ATP luminescence, 48 h | Potency, µM (top dose mostly 46.1 µM), for the others: top-dose activity, negative = less viability, hits mostly cytotoxic | AID 686970, 2013 | 1.6% of 360,000 active;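 also: NT is the 2HG producing partner of a matched IDH1 knockdown line; potency is read from the fitted curve at half-maximal effect; 0% = DMSO-treated cells and -100% = media-only wells without cells; nearly all actives have a fitted effect of over 55% in size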
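HT-1080-NT; 750 cells/well; 5% FBS RPMI; 48 h compound, 37 degrees C; CellTiter-Glo luminescence; curve fitting and curve-class assignment.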
HT1080 IDH1KD tx = qHTS for induction of synthetic lethality in tumor cells producing 2HG: qHTS for the HT-1080-IDH1KD cell line; Potency, µM (top dose mostly 46.1 µM), inactives show top-dose activity, negative = toxicity, hits mostly cytotoxic; 2% of 360,000 active; HT-1080 IDH1 knockdown viability, ATP luminescence, 48 h;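 also: potency is read from the fitted curve at half-maximal effect; 0% = DMSO wells and -100% = cell-free medium wells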
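CellTiter-Glo luminescence after 48 h compound exposure at 37 degrees C of IDH1-knockdown HT-1080 cells in 5% FBS RPMI. %Activity scaled between DMSO wells and cell-free media wells, with curves fitted and assigned curve classes.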
ALOX12 inh = Primary qHTS assay for inhibitors of human arachidonate 12S-lipoxygenase (ALOX12): Round 2. Polyunsaturated fatty acid lipoxygenase ALOX12 (Homo sapiens), P18054. purified 12hLO, xylenol orange hydroperoxide absorbance. Potency, µM (highest dose often 108 µM), without a hit: at the top dose activity change, negative = inhibition, most hits filed as inhibitors. 1.1% of 580,000 active; also: potency is read from the fitted curve at half-maximal effect
Target sequence (P18054 whole entry, looked up): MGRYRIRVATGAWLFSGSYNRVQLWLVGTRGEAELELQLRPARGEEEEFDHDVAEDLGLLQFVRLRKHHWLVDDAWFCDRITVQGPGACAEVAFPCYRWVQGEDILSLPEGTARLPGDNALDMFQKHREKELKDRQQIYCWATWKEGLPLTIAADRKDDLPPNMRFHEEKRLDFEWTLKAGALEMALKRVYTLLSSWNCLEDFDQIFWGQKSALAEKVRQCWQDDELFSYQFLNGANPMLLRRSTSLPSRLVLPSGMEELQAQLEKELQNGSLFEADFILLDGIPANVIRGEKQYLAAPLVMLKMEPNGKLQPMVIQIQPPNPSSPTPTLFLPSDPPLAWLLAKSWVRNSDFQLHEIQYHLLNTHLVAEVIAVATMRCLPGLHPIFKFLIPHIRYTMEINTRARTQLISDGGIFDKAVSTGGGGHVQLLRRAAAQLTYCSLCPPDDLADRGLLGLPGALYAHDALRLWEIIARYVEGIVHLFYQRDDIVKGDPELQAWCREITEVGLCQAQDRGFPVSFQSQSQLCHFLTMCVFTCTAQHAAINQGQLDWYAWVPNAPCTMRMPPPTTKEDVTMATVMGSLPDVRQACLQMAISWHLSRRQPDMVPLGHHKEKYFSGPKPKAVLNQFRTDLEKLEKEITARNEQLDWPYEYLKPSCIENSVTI
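Purified human 12hLO at 150 nM in 25 mM Hepes, 0.01% Triton X-100, pH 7.0, preincubated 15 min at room temperature with compound. Reaction started with 40 uM arachidonic acid, 30 min at room temperature. Hydroperoxide measured by Fe-xylenol orange, 573/405 nm absorbance ratio.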
DT40 TDP1 no CPT = qHTS for Inhibitors of human tyrosyl-DNA phosphodiesterase 1 (TDP1): qHTS in cells in absence of CPT; 15% of 420,000 active; Potency, µM (series often up to 46.2 µM), inactives show at the highest dose activity change, negative = growth inhibition, most hits filed as inhibitors; DT40 Tdp1-/- hTDP1 cells, no CPT, ATP luminescence, 48 h; also: potency is read from the fitted curve at half-maximal effect; nearly all actives have a fitted effect of over 55% in size
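Chicken DT40 Tdp1-/- cells stably complemented with human TDP1 were seeded at 400 cells/well with DMSO in place of 20 nM camptothecin. After compound pinning, cells grew at least 48 hr at 37 °C; viability read by CellTiter-Glo luminescence.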
An asterisk follows results filed as active; u = inconclusive; x = no result shown; [ ] = remark or other dose. Unless noted, calls follow the shape of the dose curve; as a rule, active = well fitted curve in the direction sought with a large enough effect; inconclusive = small, poorly fitted or top-dose-only effect, or another doubt; inactive = no such curve, though single readings can be large; an effect the other way counts as inactive or inconclusive. Unless noted, % is scaled to controls: 0 for no effect and ±100 for the full control effect.

SMILES	DT40 TDP1 CPT	IL1B secr inh	HT1080NT lethal	HT1080 IDH1KD tx	ALOX12 inh	DT40 TDP1 no CPT
COc1ccc(-c2cnc3[nH]cc(CC(=O)Nc4ccncc4)c3c2)cc1	x	x	x	x	36%[176 µM]	x
COC(=O)Cc1cc(=O)n2[nH]c(C)c(-c3ccccc3)c2n1	3%	-1	-1%	13%	9%	-6%
CC(Sc1nc(CN2CCOCC2)nc2ccccc12)C(=O)Nc1ccccc1F (stereo not drawn)	x	x	x	x	-29%	x
COc1ccc(/C=C/C(=O)c2ccc(O)cc2O)cc1OC	u	x	x	x	x	15µM*
CCOc1ccccc1NC(=O)Cn1c(=O)n(CC(=O)NCc2ccccc2Cl)c(=O)c2sccc21	8.2µM*	x	x	x	-9%	9.2µM*
COc1ccc(-c2noc(-c3nc(-c4cc(OC)c(OC)c(OC)c4)no3)n2)cc1	x	x	x	x	9%	x
O=C(Nc1cccc(Cl)c1)c1cc(-c2cccc(O)c2)on1	x	x	x	x	-19%	x
Cc1ccc(C(C)C)c(OCC(=O)NNCC(=O)Nc2cccc(F)c2)c1	15µM*	u	0%	-8%	-2%	15µM*
COc1ccc(NC(=O)C2=C(C)NC(=O)NC2c2cccc(OCc3ccccc3)c2)cc1 (stereo not drawn)	x	x	x	x	-10%	x
Cc1ccccc1OCCCCCn1ccnc1	21µM*	u	1%	-5%	-15%	16µM*
CCOc1ccc(C(=O)/C=C/Nc2ccc(S(=O)(=O)N=C(N)N)cc2)cc1	u	4	u	18µM*	-22%	-14%
CC1(C)CC(NC(=S)NCCc2ccccc2)CC(C)(C)N1	x	x	x	x	-2%	x
COc1ccc(NC(=O)COC(=O)Cc2ccccc2[N+](=O)[O-])cc1OC	u	-4	-2%	-2%	-2%	26µM*
CCN(CC)S(=O)(=O)c1ccc(C(=O)OCCN2C(=O)c3cccc4c(N5CCOCC5)ccc(c34)C2=O)cc1	u	10	24%	23%	9%	18µM*
CCCCCn1c(NCCC)nc2c1c(=O)[nH]c(=O)n2C	x	x	x	x	7%	x
Cc1ccc(-c2ccc3nnc(CNC(=O)c4cccc(C(F)(F)F)c4)n3n2)cc1	x	x	x	x	36%	x
NNC(=S)Nc1ccc(S(=O)(=O)N2CCOCC2)cc1	-7%	10	5%	-2%	-2%	15%
CC(C)(C)C(=O)NCCCNC(=O)C(C)(C)C	x	x	x	x	-51%	x
O=C(c1ccccc1)c1sc(N2CCCCCC2)nc1-c1ccccc1	u	-17	-23%	-20%	43%	15µM*
CCN(C(=O)CCc1nc(-c2ccc(OC)cc2)no1)c1cc(OC)ccc1OC	u	-10	-12%	-10%	0%	u
Cn1c(=O)c2c(ncn2CC(=O)N(C2CC2)C2CCS(=O)(=O)C2)n(C)c1=O (stereo not drawn)	x	x	x	x	-1%	x
Cc1ccc(OCC(=O)N(Cc2ccco2)Cc2ccc(C)o2)cc1	16µM*	x	x	x	-14%	16µM*
CCOc1ccccc1OCCCC(=O)Nc1ccc2c(C)cc(=O)oc2c1	x	x	x	x	-10%	x
COc1cccc(S(=O)(=O)N(C)C[C@H]2Oc3cc(Br)ccc3S(=O)(=O)N([C@@H](C)CO)C[C@H]2C)c1	21µM*	-23	-9%	-9%	2%	15µM*
COCCSc1ccccc1C(=O)Nc1cccnc1	-14%	13	12%	13%	22µM*	9%
SMILES	DT40 TDP1 CPT	IL1B secr inh	HT1080NT lethal	HT1080 IDH1KD tx	ALOX12 inh	DT40 TDP1 no CPT
CCOC(=O)/C=C1\CN(Cc2cc(OC)c(OC)c(OC)c2)S(=O)(=O)c2ccccc21	10µM*	0	u	-10%	-7%	6.5µM*
COCCNc1nc(Oc2ccccc2)c2sccc2n1	29µM*	-14	7%	2%	11%	23µM*
CCOC(=O)c1nnc(-c2ccc(C)cc2)nc1Sc1cccc(Cl)c1	9.2µM*	1	1%	11%	0%	u
O=C1CC(c2ccccc2)N(C(=O)C2CC2)CCCN(C(=O)c2ccco2)CCN1 (stereo not drawn)	x	x	x	x	16%	x
CCOC(=O)c1cccc(NS(=O)(=O)c2cc(-c3nn(CC)c(=O)c4c3CCCC4)ccc2C)c1	x	x	x	x	21%	x
Nc1cc2ccncc2c2ccccc12	u	u	-7%	0%	0%	10µM*
Cc1c(C=O)c2ccccc2n1C	x	x	x	x	-29%	x
O/N=C/c1ccc(OCc2ccccc2)cc1	x	x	x	x	-19%	x
O=c1[nH]cnc2c1[nH]c(=S)n2C1O[C@@H](CO)[C@H](O)[C@@H]1O (stereo partly drawn)	-7%	x	x	x	x	-5%
COc1ccc(C(C(=O)NC2CCCC2)N(C(=O)c2ccoc2C)c2ccccc2)cc1 (stereo not drawn)	u	-3	-18%	-1%	-10%	u
Cc1ccc(NCC(=O)N/N=C/c2cccn2C)cc1	17%	-22	-1%	12%	154%	u
